Results filed as inconclusive are left out. Activity calls are given as the source filed them. Unless noted, calls follow the shape of the dose curve; as a rule, active = well fitted curve in the direction sought with a large enough effect; inconclusive = small, poorly fitted or top-dose-only effect, or another doubt; inactive = no such curve, though single readings can be large; an effect the other way counts as inactive or inconclusive.
How the values were obtained:
[1] = target: Cytochrome P450 1A2 (Homo sapiens) (UniProt P05177); test: p450-cyp1a2 (AID 410; calls by dose curve; also: potency is read from the fitted curve at half-maximal effect)
In short: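 20nM CYP1A2 with 100uM Luciferin-ME (at Km) in 100mM KPO4; compound preincubated 10 min, NADPH regeneration added, 60 min at room temperature. Luciferin quantified by luminescence after detection reagent; normalized to 57 uM furafylline.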

[2] = Stat Signaling Pathway (AID 446; active = well fitted curve in either direction with a large enough effect, not every such curve was filed as active;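 also: ME-180 cervical cancer cells given 40 pM IL-6 alongside compound; SIE-controlled beta-lactamase reporter measured as 460/530 nm FRET emission ratio; % is scaled to controls: 0 for no effect and ±100 for the full control effect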); settings: ME-180 SIE beta-lactamase reporter, IL-6 stimulated, 5 h; at 7.69 µM (top of the series) unless noted
In short: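 Reporter line: ME-180 cervical carcinoma, SIE-beta-lactamase. Treatment: compound with 40 pM IL-6, 5 hrs, 37 C, in low-serum OPTI-MEM with 10 mM HEPES pH 7.3. Detection: 460/530 nm fluorescence.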

[3] = target: Glucocorticoid receptor (Homo sapiens) (UniProt P04150); test: GR-GFP Redistribution (AID 450;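 active = compounds whose dose series gives a full or clear partial fitted curve of increased nuclear translocation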; also: potency is read from the fitted curve at half-maximal effect); settings: U2OS GR-GFP nuclear translocation, laser cytometry, 2 h
[4] = target: Glucocorticoid receptor (Homo sapiens) (UniProt P04150); test: GR-EFC Redistribution (AID 451; calls by dose curve; also: potency is read from the fitted curve at half-maximal effect); settings: CHO-K1 GR-EFC translocation, beta-gal luminescence, 2 h
In short: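 CHO-K1 cells expressing nuclear EA and GR-ED fragments of b-gal; compounds titrated up to 46 uM final, 2 h at 37 C. GR nuclear translocation read as complemented b-gal luminescence after 1 h RT detection.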

[5] = target: 3',5'-cyclic-AMP phosphodiesterase 4B (Homo sapiens) (UniProt Q07343); test: qHTS Assay for Inhibitors of PDE-IV (AID 607; active = well fitted activation curve with a large enough effect in the main read-out, with a control signal flat, not every such curve was filed as active; also: % of control where 0% means no effect)
In short: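 Cell-based read-out of cAMP via a modified cyclic nucleotide-gated channel and membrane potential dye (535/590 nm) in HEK293 cells expressing PDE4 endogenously. Compounds tested up to 22.9 uM final; 100 uM RO 20-1724 reference.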

[6] = target: Cytochrome P450 3A4 (Homo sapiens) (UniProt P08684); test: qHTS Assay for Activators of Cytochrome P450 3A4 (AID 885); also: nearly all actives have a fitted effect of over 65% in size
In short: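 Signal was normalized against complete inhibition by 57 uM ketoconazole. The reaction used 20nM CYP3A4 with 25uM Luciferin-PPXE, 10-min compound preincubation and a 60-min NADPH-supported step at RT.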

[7] = target: Cytochrome P450 2C19 (Homo sapiens) (UniProt P33261); test: qHTS Assay for Inhibitors and Substrates of Cytochrome P450 2C19 (AID 899); also: nearly all actives have a fitted effect of over 60% in size; also: potency is read from the fitted curve at half-maximal effect
In short: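 5 nM human CYP2C19 with 10uM Luciferin-H EGE (at KM) in 50mM KPO4, compound preincubated 10 min at 37C, then NADPH regeneration for 60 min at 37C. Luciferin read by luminescence after detection reagent; normalized to 57uM ketoconazole as full inhibition.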

[8] = qHTS Assay for Lipid Storage Modulators (AID 1519; calls by dose curve); settings: Drosophila S3 cells, BODIPY lipid droplet/cell ratio, laser cytometry, cells loaded with oleic acid; for activity change, negative = inhibition: at 57.5 µM (top of the series)
In short: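 Cells seeded at 5,000 per well were treated with compounds over a concentration series and loaded with oleic acid (400 uM, as added). Lipid droplet fluorescence (488 nm excitation, 500-530 nm channel) was read by laser-scanning cytometry and normalized to 20 uM Triacsin C.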

[9] = target: Dual specificity protein kinase CLK4 (Homo sapiens) (UniProt Q9HAZ1); test: qHTS Assay for Inhibitors of CDC-like Kinase 4 (Kinase-Glo Assay) (AID 1770); also: nearly all actives have a fitted effect of over 65% in size; also: potency is read from the fitted curve at half-maximal effect
In short: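 Clk4 25 nM, RS peptide 100 uM, ATP 1 uM, pH 7.5 Tris, 10 mM MgCl2, 2.5 mM DTT; 4.5 h RT; ATP depletion read by Kinase-Glo luminescence.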

[10] = target: Dual specificity protein kinase CLK4 (Homo sapiens) (UniProt Q9HAZ1); test: qHTS Assay for Inhibitors of CDC-like Kinase 4 (ADP-FP Assay) (AID 1795); also: nearly all actives have a fitted effect of over 60% in size; also: potency is read from the fitted curve at half-maximal effect
In short: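 Kinase activity was followed as ADP output, converted from fluorescence polarization with a calibration curve. Reactions ran one hour at low ATP (1 uM) with RS peptide substrate.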

[11] = target: Ubiquitin carboxyl-terminal hydrolase 1 (Homo sapiens) (UniProt O94782); test: Inhibitors of USP1/UAF1: Pilot qHTS (AID 504865);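 also: rhodamine fluorescence freed from ubiquitin-rhodamine substrate followed over time; top concentration of the series differs between compounds; % is scaled to controls: 0 for no effect and ±100 for the full control effect; nearly all actives have a fitted effect of over 35% in size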
In short: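 Enzyme-free wells gave the negative control, while test wells held 1nM USP1/UAF1 preincubated with compound for 15 min at room temperature. Ub-Rho at 150nM final started the reaction, and fluorescence at 480/540 nm was recorded kinetically.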

[12] = AP1 Signaling Pathway (AID 357; active = well fitted curve in either direction with a large enough effect, not every such curve was filed as active;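 also: ME-180 reporter cells stimulated with EGF at its EC50 level; % is scaled to controls: 0 for no effect and ±100 for the full control effect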); settings: ME-180 AP-1-bla reporter, EGF-induced, beta-lactamase ratio, 5 h; at 7.69 µM (top of the series) unless noted
In short: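 Beta-lactamase reporter under AP-1 response element, ME-180 background. Stimulus: EC50 EGF. Compound exposure 5 h, 37 °C. Detection: CCF4, 2.5 h RT, 460/530 nm. Values: AC50 from titration.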

[13] = NFAT Signaling Pathway (AID 444; active = well fitted curve in either direction with a large enough effect, not every such curve was filed as active;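 also: carbachol stimulus at about its EC50 of 1 µM final; % is scaled to controls: 0 for no effect and ±100 for the full control effect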); settings: Jurkat NFAT-bla M1, carbachol, beta-lactamase ratio, 5 h; at 7.69 µM (top of the series) unless noted
In short: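 Jurkat cells with NFAT-driven β-lactamase reporter and co-expressed M1 receptor, stimulated with carbachol (final 1 uM, ~EC50), compound titration, 5 h at 37 °C. CCF4 loaded 1 h at RT; 460/530 nm ratio gave %activity and AC50.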

[14] = target: Mitogen-activated protein kinase 10 (Mus musculus) (UniProt Q61831); test: JNK3 AlphaScreen Assay (AID 530; active = well fitted curve in either direction with a large enough effect, not every such curve was filed as active;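 also: kinase came from lysate of stimulated human HepG2 cells; signal reports phosphorylation of biotinylated GST-cJun 1-79 at Ser73 with 10 µM ATP; % is scaled to controls: 0 for no effect and ±100 for the full control effect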)
In short: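 Pre-activated (IL-1β/TNFα) JNK3 in HepG2 lysates phosphorylates biotin-GST-cJun(1-79), 10 uM ATP; anti-phospho-cJun(Ser73) AlphaScreen read at room temperature, pH 7.6 Tris buffer. Compounds pre-incubated 15 min as titrations.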

[15] = target: Dual specificity protein kinase CLK4 (Homo sapiens) (UniProt Q9HAZ1); test: qHTS Assay for Inhibitors of CDC-like Kinase 4 (ADP-Glo Assay) (AID 1771); also: nearly all actives have a fitted effect of over 70% in size; also: potency is read from the fitted curve at half-maximal effect
In short: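 25 nM Clk4 with 100 uM RS repeat peptide and 1 uM ATP (final) in buffer with 2 mM MgCl2, 0.5 mM EGTA, 2.5 mM DTT, 0.01% Triton X-100; 1 h at room temperature; ADP-Glo luminescence for ADP formed.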

[16] = target: Lysosomal acid glucosylceramidase (Homo sapiens) (UniProt P04062); test: Glucocerebrosidase-p2 (AID 348; in the data active = potency below about 10 µM; also: potency is read from the fitted curve at half-maximal effect); settings: purified GBA, blue fluorogenic substrate, 40 min
In short: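 Compounds titrated from 0.6 nM upwards against 0.2 nM enzyme in pH 5.9 citric acid/KH2PO4, taurocholate, tween-20; blue fluorogenic substrate 80 uM, 40 min room temperature, stopped and read Ex 365/Em 440 for AC50.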

[17] = target: Cytochrome P450 3A4 (Homo sapiens) (UniProt P08684); test: qHTS Assay for Inhibitors and Substrates of Cytochrome P450 3A4 (AID 884); also: % is scaled to controls: 0 for no effect and ±100 for the full control effect; nearly all actives have a fitted effect of over 50% in size
In short: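 20 nM human CYP3A4 with 25 uM Luciferin-PPXE (at KM) in 200 mM KPO4, preincubated 10 min with compound; NADPH regeneration started a 60 min RT reaction. Luciferin detected by luminescence, normalized to 57 uM ketoconazole as full inhibition.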

[18] = qHTS Assay for Identification of Small Molecule Agonists for Hypoxia Response Element Signaling Pathway (AID 914; active = well fitted activation curve with a large enough effect in the signal ratio, with a control signal flat, not every such curve was filed as active; the % refers to the signal ratio; also: potency is read from the fitted curve at half-maximal effect); settings: ME-180 (cervical carcinoma) HRE-bla reporter, beta-lactamase ratio, CoCl2, 17 h; activation: stronger effect = higher value
In short: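 HRE-bla ME-180 cells with beta-lactamase reporter under hypoxia response element, compounds with EC50 CoCl2 for 17 hours at 37 C. CCF4 substrate, 460nm/530nm emission ratio gave %Activity; AC50 from titration series.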

[19] = measured here: cell count channel max response
[20] = measured here: lipid channel max response

Chain of Dual specificity protein kinase CLK4 (Homo sapiens) (Q9HAZ1 whole entry, looked up): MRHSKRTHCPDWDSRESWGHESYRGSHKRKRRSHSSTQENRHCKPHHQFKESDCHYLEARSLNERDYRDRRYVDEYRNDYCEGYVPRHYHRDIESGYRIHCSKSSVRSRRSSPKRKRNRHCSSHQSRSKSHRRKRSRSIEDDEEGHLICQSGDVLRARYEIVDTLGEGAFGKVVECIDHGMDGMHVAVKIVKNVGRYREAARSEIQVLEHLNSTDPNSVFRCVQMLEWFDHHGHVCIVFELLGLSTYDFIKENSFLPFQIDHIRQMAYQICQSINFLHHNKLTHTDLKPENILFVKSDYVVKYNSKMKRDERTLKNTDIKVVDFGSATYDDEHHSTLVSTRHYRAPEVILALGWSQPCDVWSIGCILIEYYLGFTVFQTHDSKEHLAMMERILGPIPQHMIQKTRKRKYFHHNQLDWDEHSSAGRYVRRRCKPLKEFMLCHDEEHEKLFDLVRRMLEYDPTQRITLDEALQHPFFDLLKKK
Chain of Lysosomal acid glucosylceramidase (Homo sapiens) (P04062 whole entry, looked up): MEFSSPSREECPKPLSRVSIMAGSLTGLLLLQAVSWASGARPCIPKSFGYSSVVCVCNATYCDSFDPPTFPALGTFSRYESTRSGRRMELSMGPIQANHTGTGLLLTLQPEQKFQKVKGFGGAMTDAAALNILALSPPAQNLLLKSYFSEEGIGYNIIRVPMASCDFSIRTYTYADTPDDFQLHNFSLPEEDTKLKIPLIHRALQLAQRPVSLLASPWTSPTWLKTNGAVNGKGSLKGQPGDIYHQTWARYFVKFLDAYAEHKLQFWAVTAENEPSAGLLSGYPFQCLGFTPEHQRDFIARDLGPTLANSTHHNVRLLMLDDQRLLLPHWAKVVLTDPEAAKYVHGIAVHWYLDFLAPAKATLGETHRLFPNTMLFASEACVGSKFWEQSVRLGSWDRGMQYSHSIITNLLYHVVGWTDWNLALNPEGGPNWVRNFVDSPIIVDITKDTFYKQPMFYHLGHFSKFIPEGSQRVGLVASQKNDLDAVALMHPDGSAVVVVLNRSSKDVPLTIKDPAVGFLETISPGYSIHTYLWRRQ
Chain of Cytochrome P450 1A2 (Homo sapiens) (P05177 whole entry, looked up): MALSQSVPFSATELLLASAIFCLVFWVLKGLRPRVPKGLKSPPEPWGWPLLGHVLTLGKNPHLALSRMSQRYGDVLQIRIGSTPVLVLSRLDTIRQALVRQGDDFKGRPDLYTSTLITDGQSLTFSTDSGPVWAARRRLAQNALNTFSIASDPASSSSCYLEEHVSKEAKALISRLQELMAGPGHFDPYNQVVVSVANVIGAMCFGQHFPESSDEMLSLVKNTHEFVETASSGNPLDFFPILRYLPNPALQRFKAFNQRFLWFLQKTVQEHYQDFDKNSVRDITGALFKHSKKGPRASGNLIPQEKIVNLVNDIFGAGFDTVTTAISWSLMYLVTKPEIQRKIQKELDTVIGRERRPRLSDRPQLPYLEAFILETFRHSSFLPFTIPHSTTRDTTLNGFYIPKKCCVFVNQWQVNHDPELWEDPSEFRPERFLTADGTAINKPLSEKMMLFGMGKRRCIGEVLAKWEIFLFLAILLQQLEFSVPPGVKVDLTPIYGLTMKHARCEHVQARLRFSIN
Chain of 3',5'-cyclic-AMP phosphodiesterase 4B (Homo sapiens) (Q07343 whole entry, looked up): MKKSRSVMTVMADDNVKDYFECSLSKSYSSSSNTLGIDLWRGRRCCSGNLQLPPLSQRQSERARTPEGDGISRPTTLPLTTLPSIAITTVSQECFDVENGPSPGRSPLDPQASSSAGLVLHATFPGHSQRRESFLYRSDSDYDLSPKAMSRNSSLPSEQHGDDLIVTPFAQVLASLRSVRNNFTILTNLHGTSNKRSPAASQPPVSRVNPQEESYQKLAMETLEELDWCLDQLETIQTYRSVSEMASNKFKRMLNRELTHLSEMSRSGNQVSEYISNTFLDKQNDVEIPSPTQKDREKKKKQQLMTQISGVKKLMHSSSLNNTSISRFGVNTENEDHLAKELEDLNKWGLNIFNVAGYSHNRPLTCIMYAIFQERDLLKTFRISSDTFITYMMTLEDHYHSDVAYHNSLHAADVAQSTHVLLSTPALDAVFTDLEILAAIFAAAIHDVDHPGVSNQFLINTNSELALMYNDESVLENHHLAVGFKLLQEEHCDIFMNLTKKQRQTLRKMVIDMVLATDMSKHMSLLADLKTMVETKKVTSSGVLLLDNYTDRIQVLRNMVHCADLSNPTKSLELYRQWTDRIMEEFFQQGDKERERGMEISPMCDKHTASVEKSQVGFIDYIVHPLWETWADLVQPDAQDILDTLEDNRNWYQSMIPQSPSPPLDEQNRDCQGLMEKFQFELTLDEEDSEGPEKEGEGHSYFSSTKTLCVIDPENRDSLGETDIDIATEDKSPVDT
Chain of Cytochrome P450 2C19 (Homo sapiens) (P33261 whole entry, looked up): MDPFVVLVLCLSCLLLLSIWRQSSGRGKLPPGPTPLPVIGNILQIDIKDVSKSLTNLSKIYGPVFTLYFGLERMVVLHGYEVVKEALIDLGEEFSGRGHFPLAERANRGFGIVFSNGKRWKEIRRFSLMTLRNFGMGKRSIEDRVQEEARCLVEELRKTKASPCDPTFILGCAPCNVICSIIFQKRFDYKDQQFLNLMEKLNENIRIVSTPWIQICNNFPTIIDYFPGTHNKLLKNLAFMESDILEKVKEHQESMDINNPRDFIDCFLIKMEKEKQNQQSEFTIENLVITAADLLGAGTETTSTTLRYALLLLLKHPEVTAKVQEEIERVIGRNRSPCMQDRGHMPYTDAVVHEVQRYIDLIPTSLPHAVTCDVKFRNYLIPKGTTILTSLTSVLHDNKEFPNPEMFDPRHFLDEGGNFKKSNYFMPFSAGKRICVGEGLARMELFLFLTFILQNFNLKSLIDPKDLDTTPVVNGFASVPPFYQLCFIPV
Chain of Ubiquitin carboxyl-terminal hydrolase 1 (Homo sapiens) (O94782 whole entry, looked up): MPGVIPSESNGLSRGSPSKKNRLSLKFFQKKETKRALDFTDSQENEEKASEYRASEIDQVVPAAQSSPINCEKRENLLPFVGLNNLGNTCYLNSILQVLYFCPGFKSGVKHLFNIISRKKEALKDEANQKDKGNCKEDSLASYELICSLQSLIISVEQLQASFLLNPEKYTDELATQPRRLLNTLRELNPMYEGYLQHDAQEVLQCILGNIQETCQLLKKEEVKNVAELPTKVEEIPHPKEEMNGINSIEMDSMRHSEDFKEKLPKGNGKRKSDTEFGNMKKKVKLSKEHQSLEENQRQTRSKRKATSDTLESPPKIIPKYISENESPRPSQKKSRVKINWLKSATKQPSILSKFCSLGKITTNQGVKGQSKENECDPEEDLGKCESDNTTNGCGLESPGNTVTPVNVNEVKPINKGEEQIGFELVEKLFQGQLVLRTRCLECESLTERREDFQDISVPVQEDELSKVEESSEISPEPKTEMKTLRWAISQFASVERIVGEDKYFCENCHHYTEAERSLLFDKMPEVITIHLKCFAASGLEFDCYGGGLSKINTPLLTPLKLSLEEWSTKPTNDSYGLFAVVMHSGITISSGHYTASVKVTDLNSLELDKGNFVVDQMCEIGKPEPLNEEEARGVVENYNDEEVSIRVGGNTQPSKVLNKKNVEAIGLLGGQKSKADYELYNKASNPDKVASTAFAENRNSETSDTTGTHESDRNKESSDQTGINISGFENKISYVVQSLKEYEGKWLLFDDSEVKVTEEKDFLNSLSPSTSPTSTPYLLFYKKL
Chain of Cytochrome P450 3A4 (Homo sapiens) (P08684 whole entry, looked up): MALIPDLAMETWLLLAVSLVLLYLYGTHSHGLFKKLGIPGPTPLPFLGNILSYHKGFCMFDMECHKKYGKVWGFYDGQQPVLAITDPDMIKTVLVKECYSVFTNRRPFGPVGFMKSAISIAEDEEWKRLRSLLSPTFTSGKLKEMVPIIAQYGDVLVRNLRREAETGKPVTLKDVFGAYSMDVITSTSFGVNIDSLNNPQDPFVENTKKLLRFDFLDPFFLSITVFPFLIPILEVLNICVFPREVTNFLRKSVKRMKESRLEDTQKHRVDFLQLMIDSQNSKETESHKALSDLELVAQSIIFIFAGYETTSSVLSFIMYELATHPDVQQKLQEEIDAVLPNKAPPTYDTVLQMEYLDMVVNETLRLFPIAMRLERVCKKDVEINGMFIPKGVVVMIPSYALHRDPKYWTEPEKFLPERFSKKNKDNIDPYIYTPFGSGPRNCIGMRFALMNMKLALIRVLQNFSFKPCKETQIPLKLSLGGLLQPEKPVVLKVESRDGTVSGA
Chain of Glucocorticoid receptor (Homo sapiens) (P04150 whole entry, looked up, the tested form may be a part): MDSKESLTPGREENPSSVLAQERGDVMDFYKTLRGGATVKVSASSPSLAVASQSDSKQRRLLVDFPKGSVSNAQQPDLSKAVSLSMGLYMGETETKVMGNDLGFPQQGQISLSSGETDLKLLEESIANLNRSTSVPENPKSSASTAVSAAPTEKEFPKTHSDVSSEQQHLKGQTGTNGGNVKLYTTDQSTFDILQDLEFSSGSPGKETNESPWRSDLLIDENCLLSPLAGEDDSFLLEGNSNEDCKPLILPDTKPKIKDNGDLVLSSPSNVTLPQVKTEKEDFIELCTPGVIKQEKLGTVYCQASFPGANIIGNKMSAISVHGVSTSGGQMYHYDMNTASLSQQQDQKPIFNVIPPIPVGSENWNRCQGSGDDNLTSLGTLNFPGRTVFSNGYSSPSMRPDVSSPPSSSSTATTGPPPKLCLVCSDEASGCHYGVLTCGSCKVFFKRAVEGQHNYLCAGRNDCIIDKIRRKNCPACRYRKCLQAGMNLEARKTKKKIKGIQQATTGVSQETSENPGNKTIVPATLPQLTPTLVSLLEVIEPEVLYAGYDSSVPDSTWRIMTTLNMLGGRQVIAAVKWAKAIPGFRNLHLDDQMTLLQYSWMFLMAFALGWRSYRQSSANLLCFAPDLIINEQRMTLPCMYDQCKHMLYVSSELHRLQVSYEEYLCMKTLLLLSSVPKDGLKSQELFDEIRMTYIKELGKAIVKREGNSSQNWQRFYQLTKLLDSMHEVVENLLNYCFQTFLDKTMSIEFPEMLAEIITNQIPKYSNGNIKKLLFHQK

| SMILES | Potency [1] | activity, negative = inhibition [2] | Potency [3] | Potency [4] | Potency [5] | Potency [6] | Potency [7] | activity change, negative = inhibition [8] | max response [8, 19] [%] | max response [8, 20] [%] | Potency [9] | Potency [10] | Potency [11] | activity change, negative = inhibition [12] | activity change, negative = inhibition [13] | Potency [14] | Potency [15] | Potency [16] | Potency [17] | Potency [18] |
| --- | --- | --- | --- | --- | --- | --- | --- | --- | --- | --- | --- | --- | --- | --- | --- | --- | --- | --- | --- | --- |
| COc1ccc(CNc2ncnc3ccc(-c4ccc(N(C)C)cc4)cc23)c(OC)c1 | 2.51 µM (active) | -9.37% (inactive) | > 46 µM (inactive) | > 46 µM (inactive) | inactive | inactive | 3.98 µM (active) | 3.77% (inactive) | -26.6 | -24.8 | inactive | inactive | inactive |  |  |  |  |  |  |  |
| CS(=O)(=O)Nc1cccc(-c2nc(NC3CC3)c3ccccc3n2)c1 |  | 4.92% (inactive) | > 46 µM (inactive) | > 46 µM (inactive) | inactive |  |  | 3.51% (inactive) | 19.9 | 22.8 | 7.94 µM (active) | 12.6 µM (active) | inactive | -17.2% (inactive) | 0.73% (inactive) | inactive | 10 µM (active) |  |  |  |
| COc1cccc(Nc2ncc3nc(C)c(=O)n(C[C@H]4CCCO4)c3n2)c1 |  | -10.3% (inactive) | > 9.22 µM (inactive) | > 46 µM (inactive) | inactive |  |  | -3.96% (inactive) | -4.6 | -7.75 | 12.6 µM (active) |  | inactive | -22.6% (inactive) | 8.96% (inactive) | inactive | 17.8 µM (active) | > 11.4 µM (inactive) |  |  |
| CN1CCN(c2ncc3nc(-c4cccc(C#N)c4)c(=O)n(C[C@H]4CCCO4)c3n2)CC1 | 15.8 µM (active) | 11.4% (inactive) | > 9.22 µM (inactive) | > 46 µM (inactive) | inactive |  | inactive | 2.76% (inactive) | 11.1 | 12.1 | inactive | inactive | inactive | 27.9% (inactive) | -3.07% (inactive) | inactive |  | > 11.4 µM (inactive) | inactive |  |
| Clc1ccccc1-c1ccc2ncnc(NC3CCNCC3)c2c1 | 15.8 µM (active) | -0.786% (inactive) |  | > 46 µM (inactive) | inactive |  | 3.98 µM (active) | 1.65% (inactive) | 0.483 | 1.92 | 25.1 µM (active) |  | inactive |  | -8.44% (inactive) | inactive | 22.4 µM (active) | > 11.4 µM (inactive) |  |  |
| COc1ccc(-n2c(=O)c(-c3cn(C)c4ccccc34)nc3cnc(N4CCNCC4)nc32)cc1 | 15.8 µM (active) |  | > 9.22 µM (inactive) | > 46 µM (inactive) | inactive | inactive |  | 7.55% (inactive) | 16.8 | 26.4 | inactive | inactive | inactive | 26.2% (inactive) |  |  | inactive |  |  | 3.16 µM (active) |
